In PubChem BioAssay (NCATS):

Assay: High-throughput drug toxicity screening in the BPDCN cell line Gen2.2 (AID 1224824)
Details: Gen2.2 BPDCN cells; at 45.8 µM (top of the series) unless noted
From the text: Blastic plasmacytoid dendritic cell neoplasm (BPDCN) is a rare, aggressive and largely incurable hematologic malignancy originating from plasmacytoid dendritic cells (pDCs). Although an initial response to chemotherapy is common, BPDCN prognosis is extremely poor and most patients relapse with drug-resistant disease leading to a median overall survival of ~1 year after diagnosis. To explore novel potential therapeutic strategies in BPDCN, we performed a high-throughput drug toxicity screening in BPDCN cell liens, using of a library of 1,912 small molecules, enriched for compounds that are either approved or in early stages of development for cancer therapy.
A total of 500 exponentially growing Gen2.2 cells were seeded per well in 5 uL of media (RPMI + Glutamine, without phenol red plus10% FBS and 1X Pen/Strep) into 1536-well solid white high base tissue culture treated Greiner One Bio Plates (789173-F), using a multidrop combi dispenser and a small sterile cassette. Compounds and controls totaling 23nL per well (negative control DMSO and positive control 9.2 uM Bortezomib-final) were immediately added to the plates using a 1536 head pin tool from Kalypsys. The plates were then covered with stainless steel gasket lids from Kalypsys and incubated for 48 hours at 37C under 95% relative humidity with 5% CO2. After 48 hours, the plates were removed and allowed to reach room temperature before 3 uL of Cell Titer Glo reagent (Promega) were added using an Aurora Flying Reagent Dispenser Bioraptor. The plates were then spun at 1000 rpms to remove bubbles and incubated for 15 minutes at room temperature before reading on a ViewLux using a luminescent filter with a 10 second exposure. The relative luciferase units were used to calculated percent activity using DMSO as 100% and Bortezomib as 0%.

Which cell viability, % of control (lower = more cytotoxic) does the source give for CCN1CCN(Cc2ccc(-c3cc4c(N[C@H](C)c5ccccc5)ncnc4[nH]3)cc2)CC1 here?
Its cell viability, % of control (lower = more cytotoxic) is 42.9%.

For C=CC(=O)Nc1cc2c(Nc3ccc(F)c(Cl)c3)ncnc2cc1OCCCN1CCOCC1, which cell viability, % of control (lower = more cytotoxic) is on record?
The cell viability, % of control (lower = more cytotoxic) was 5.62%.

With C[C@@H](Oc1cc(-c2cnn(C3CCNCC3)c2)cnc1N)c1c(Cl)ccc(F)c1Cl as the compound, how does the cell viability, % of control (lower = more cytotoxic) read?
The cell viability, % of control (lower = more cytotoxic) was 13.2%.

With CCC(=C(c1ccccc1)c1ccc(OCCN(C)C)cc1)c1ccccc1 as the compound, how does the cell viability, % of control (lower = more cytotoxic) read?
The cell viability, % of control (lower = more cytotoxic) was 31.7%.

Which cell viability, % of control (lower = more cytotoxic) does the source give for COc1cc2ncn(-c3cc(OCc4ccccc4C(F)(F)F)c(C(N)=O)s3)c2cc1OC here?
Its cell viability, % of control (lower = more cytotoxic) is 43.1%.

For Nc1cccc(-c2cc3c(Oc4cccc(O)c4)ncnc3[nH]2)c1, which cell viability, % of control (lower = more cytotoxic) is on record?
Its cell viability, % of control (lower = more cytotoxic) is 115%.

With CC1(O)CC(c2nc(-c3ccc4ccc(-c5ccccc5)nc4c3)c3c(N)nccn23)C1 (stereo not given) as the compound, how does the cell viability, % of control (lower = more cytotoxic) read?
Its cell viability, % of control (lower = more cytotoxic) is 117%.

Which cell viability, % of control (lower = more cytotoxic) does the source give for CNC(=O)c1ccc(N2C(=S)N(c3cnc(C#N)c(C(F)(F)F)c3)C(=O)C23CCC3)cc1F here?
The cell viability, % of control (lower = more cytotoxic) was 7.43%.

With CNC(=O)c1ccc(-c2cnc3ncc(Cc4ccc5ncccc5c4)n3n2)cc1F as the compound, how does the cell viability, % of control (lower = more cytotoxic) read?
The cell viability, % of control (lower = more cytotoxic) was 48.9%.

For O=C(Nc1cc(C(F)(F)F)cc(C(F)(F)F)c1)c1cc(Cl)ccc1O, which cell viability, % of control (lower = more cytotoxic) is on record?
The cell viability, % of control (lower = more cytotoxic) was 7.43%.

With CC(C)CC(=O)Nc1n[nH]c2c1CN(C(=O)C1CCN(C)CC1)C2(C)C as the compound, how does the cell viability, % of control (lower = more cytotoxic) read?
Its cell viability, % of control (lower = more cytotoxic) is 3.03%.

For O=C(NCCCNc1nc(Nc2cccc(NC(=O)N3CCCC3)c2)ncc1I)c1cccs1, which cell viability, % of control (lower = more cytotoxic) is on record?
The cell viability, % of control (lower = more cytotoxic) was 5.4%.

Which cell viability, % of control (lower = more cytotoxic) does the source give for O=c1[nH]c(=O)n(C2CCCO2)cc1F (stereo not given) here?
The cell viability, % of control (lower = more cytotoxic) was 130% [at 92.2 µM].

With CC=CC1=C(C(=O)O)N2C(=O)[C@H](NC(=O)[C@H](N)c3ccc(O)cc3)[C@@H]2SC1 as the compound, how does the cell viability, % of control (lower = more cytotoxic) read?
The cell viability, % of control (lower = more cytotoxic) was 52.6%.

Which cell viability, % of control (lower = more cytotoxic) does the source give for CCCNC(=O)Nc1ccc(Oc2ncnc3cc(OC)c(OC)cc23)cc1Cl here?
Its cell viability, % of control (lower = more cytotoxic) is 69.6%.

Which cell viability, % of control (lower = more cytotoxic) does the source give for CC(=O)Nc1sc2c(c1-c1nc3ccccc3s1)CNC2 here?
Its cell viability, % of control (lower = more cytotoxic) is 8.36%.

For OCCCNc1cc(-c2ccnc(Nc3cccc(Cl)c3)n2)ccn1, which cell viability, % of control (lower = more cytotoxic) is on record?
The cell viability, % of control (lower = more cytotoxic) was 4.08%.

Which cell viability, % of control (lower = more cytotoxic) does the source give for Cc1cc(Nc2cc(N3CCN(C)CC3)nc(C=Cc3ccccc3)n2)n[nH]1 here?
Its cell viability, % of control (lower = more cytotoxic) is 9.99% [at 92.2 µM].

Which cell viability, % of control (lower = more cytotoxic) does the source give for O=C(NC1CCNCC1)c1[nH]ncc1NC(=O)c1c(Cl)cccc1Cl here?
The cell viability, % of control (lower = more cytotoxic) was 5.14%.

With CCOc1ccccc1OCCNC(C)Cc1ccc(OC)c(S(N)(=O)=O)c1 (stereo not given) as the compound, how does the cell viability, % of control (lower = more cytotoxic) read?
Its cell viability, % of control (lower = more cytotoxic) is 122%.

With Nc1nc(-c2nn(Cc3ccccc3F)c3ncccc23)nc(N)c1N1CCOCC1 as the compound, how does the cell viability, % of control (lower = more cytotoxic) read?
Its cell viability, % of control (lower = more cytotoxic) is 199%.

With CC(C)Nc1cc(C(F)(F)F)cc2nc(NC(=O)c3cccnc3)nn12 as the compound, how does the cell viability, % of control (lower = more cytotoxic) read?
Its cell viability, % of control (lower = more cytotoxic) is 80.4%.

Which cell viability, % of control (lower = more cytotoxic) does the source give for O=C(O)CO.[NH2-].[NH2-].[Pt+2] here?
The cell viability, % of control (lower = more cytotoxic) was 124%.

With Cn1c(CNc2ccc(C(=N)N)cc2)nc2cc(C(=O)N(CCC(=O)O)c3ccccn3)ccc21 as the compound, how does the cell viability, % of control (lower = more cytotoxic) read?
The cell viability, % of control (lower = more cytotoxic) was 125% [at 23.2 µM].

Which cell viability, % of control (lower = more cytotoxic) does the source give for CS(=O)(=O)c1ccc(-c2cnc(N)c(C(=O)Nc3ccccc3)n2)cc1 here?
The cell viability, % of control (lower = more cytotoxic) was 99.6%.

For CC(C)c1cc(-c2n[nH]c(=O)n2-c2ccc3c(ccn3C)c2)c(O)cc1O, which cell viability, % of control (lower = more cytotoxic) is on record?
The cell viability, % of control (lower = more cytotoxic) was 4.99%.

Which cell viability, % of control (lower = more cytotoxic) does the source give for CN(C)CC=CC(=O)Nc1cc2c(Nc3ccc(F)c(Cl)c3)ncnc2cc1O[C@H]1CCOC1 here?
The cell viability, % of control (lower = more cytotoxic) was 6.25%.

Which cell viability, % of control (lower = more cytotoxic) does the source give for CC(=O)OCCN1C(=O)c2c(C)nc3ccc(S(=O)(=O)N4CCOCC4)cc3c2C1=O here?
The cell viability, % of control (lower = more cytotoxic) was 69.9%.

Which cell viability, % of control (lower = more cytotoxic) does the source give for COc1cc2c(Oc3ccc4[nH]c(C)cc4c3F)ncnc2cc1OCCCN1CCCC1 here?
Its cell viability, % of control (lower = more cytotoxic) is 7.59%.

For CN1CCN(c2ccc3nc(-c4c(N)c5c(F)cccc5[nH]c4=O)[nH]c3c2)CC1, which cell viability, % of control (lower = more cytotoxic) is on record?
Its cell viability, % of control (lower = more cytotoxic) is 9.8%.

Which cell viability, % of control (lower = more cytotoxic) does the source give for COc1cc(C)c(Sc2cnc(NC(=O)c3ccc(CNC(C)C(C)C)cc3)s2)cc1C(=O)N1CCN(C(C)=O)CC1 (stereo not given) here?
The cell viability, % of control (lower = more cytotoxic) was 140%.

For COC(=O)C[C@](O)(CCCC(C)(C)O)C(=O)O[C@@H]1C(OC)=C[C@]23CCCN2CCc2cc4c(cc2[C@H]13)OCO4, which cell viability, % of control (lower = more cytotoxic) is on record?
The cell viability, % of control (lower = more cytotoxic) was 131%.

With Cc1[nH]c2ccccc2c1CCNCc1ccc(C=CC(=O)NO)cc1 as the compound, how does the cell viability, % of control (lower = more cytotoxic) read?
The cell viability, % of control (lower = more cytotoxic) was 7.87%.

Which cell viability, % of control (lower = more cytotoxic) does the source give for N#CCNC(=O)c1ccc(-c2ccnc(Nc3ccc(N4CCOCC4)cc3)n2)cc1 here?
Its cell viability, % of control (lower = more cytotoxic) is 55.1%.

For CC1=C(CO)C(=O)O[C@@H]([C@@H](C)[C@H]2CC[C@H]3[C@@H]4C[C@H]5O[C@]56[C@@H](O)C=CC(=O)[C@]6(C)[C@@H]4CC[C@]23C)C1, which cell viability, % of control (lower = more cytotoxic) is on record?
Its cell viability, % of control (lower = more cytotoxic) is 3.38%.

With Cc1[nH]nc2ccc(-c3cncc(OC[C@@H](N)Cc4ccccc4)c3)cc12 as the compound, how does the cell viability, % of control (lower = more cytotoxic) read?
Its cell viability, % of control (lower = more cytotoxic) is 7.91%.

For CCc1cc2c(cc1N1CCC(N3CCOCC3)CC1)C(C)(C)c1[nH]c3cc(C#N)ccc3c1C2=O, which cell viability, % of control (lower = more cytotoxic) is on record?
Its cell viability, % of control (lower = more cytotoxic) is 258%.

With O=C(O)c1ccc2cc(-c3ccc(O)c(C45CC6CC(CC(C6)C4)C5)c3)ccc2c1 as the compound, how does the cell viability, % of control (lower = more cytotoxic) read?
The cell viability, % of control (lower = more cytotoxic) was 30.9%.

Which cell viability, % of control (lower = more cytotoxic) does the source give for CCN(CC)CCCCNc1ncc2cc(-c3cc(OC)cc(OC)c3)c(NC(=O)NC(C)(C)C)nc2n1 here?
The cell viability, % of control (lower = more cytotoxic) was 4.8%.

Which cell viability, % of control (lower = more cytotoxic) does the source give for CCc1c2c(nc3ccc(O)cc13)-c1cc3c(c(=O)n1C2)COC(=O)[C@]3(O)CC here?
The cell viability, % of control (lower = more cytotoxic) was 6.79%.
